Compounds with a hit are over-represented: about 3.5% of the library has one in this group of screens.
mHTT CaM bind: disrupts binding of mutant huntingtin to calmodulin; AlphaScreen His-mHTT/GST-CaM binding, luminescence; AID 1671202; inhibition, % at 15 µM; 3.6% of 190,000 active; P42858;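 also: 0% = both proteins with DMSO and 100% = one protein alone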
Pf apPOL block: Pf-apPOL DNA polymerase inhibition | Recombinant Pf-apPOL, molecular beacon fluorescence, 1.5 h | inhibition, % at 10 µM | 0.25% of 210,000 active | AID 1794808
An asterisk follows results filed as active; nt = not tested or not shown. Rule as the data show it: active = inhibition above about 50%; inactive = the rest.

SMILES	mHTT CaM bind	Pf apPOL block
COc1ccccc1CNC(=O)Cc1nc2nc(C)c(Cc3cccc(Cl)c3)c(C)n2n1	57*	-12
Cc1ccc(-n2nc3c(c2NC(=O)/C=C/c2ccccc2)CSC3)cc1	45	9
CS(=O)(=O)N(Cc1ccc(C(=O)NCc2ccccn2)cc1)c1ccccc1	4	4
CCC(=O)N1CCc2cc(Br)cc(S(=O)(=O)N(C)CC(OC)OC)c21	-2	-1
CCc1cc2c3ccccc3ccc2c2ccccc12	nt	2
COc1cc(/C=C(\C#N)c2nc3ccccc3[nH]2)cc(OC)c1OC	8	-3
C=CCSc1nnc2c(n1)OC(c1ccc(OC)c(O)c1)Nc1ccccc1-2 (stereo unspecified)	-3	0
O=C(Nc1ccc(S(=O)(=O)Nc2ccccc2)cc1)c1ccc([N+](=O)[O-])cc1	-7	0
O=C(CN1CCC2(CC1)N=C(c1cccc(Cl)c1)C(=O)N2)Nc1ccc(Cl)cc1	88*	3
COc1ccc(NC(=O)C2CC(=O)N(CCc3c[nH]c4ccc(F)cc34)C2)c(OC)c1 (stereo unspecified)	29	-1
O=C1NC(=O)/C(=C\c2ccccc2OCc2ccc(Cl)cc2)S1	9	1
COc1cccc(/C=C2\N=C(c3cccc(OC)c3)OC2=O)c1	2	0
Cc1ccc(C2=NN(C(=O)CN3CCCCC3)C(c3cccn3C)C2)cc1C (stereo unspecified)	91*	-2
CCC(Sc1nc2ccccc2o1)C(=O)Nc1ccc(Cl)cn1 (stereo unspecified)	-16	-2
Cc1ccc(N2C(=O)S/C(=C\c3ccc(O)cc3)C2=O)cc1	12	-3
COc1ccc(NC(NC(=O)c2ccc([N+](=O)[O-])cc2)C(Cl)(Cl)Cl)cc1 (stereo unspecified)	53*	-2
CC1CCN(C(=O)c2cc3n(n2)C(C(F)(F)F)CC(c2ccccc2)N3)C2CCCCC12 (stereo unspecified)	58*	-11
Cc1ccc(C)c(C2CC(c3ccc(F)cc3)=NN2C(=O)CN2CCOCC2)c1 (stereo unspecified)	50*	2
CN(C)S(=O)(=O)N1CCCC2(C1)Nc1ccccc1NC2=NCc1ccccc1 (stereo unspecified)	54*	-3
CCN1CCCn2nc(C3CCN(C(=O)Cc4cccc(C)c4)CC3)cc2C1=O	4	4
COc1cccc(C(=O)Nc2cccc(-c3nc4ccccc4s3)c2)c1	-6	0
CC(NC(=O)c1ccccc1NC(=O)c1ccccc1)C(=O)O (stereo unspecified)	2	1
CC(NC(=O)c1ccccc1Cl)c1nc(-c2cccc(Cl)c2)no1 (stereo unspecified)	-6	-4
O=C(Nc1ccccc1C(F)(F)F)OCCCN1CCC2(CCC(c3ccccc3)CC2)C1=O (stereo unspecified)	93*	0
COc1ccc(C=C2c3cc([N+](=O)[O-])cc([N+](=O)[O-])c3-c3c2cc([N+](=O)[O-])cc3[N+](=O)[O-])cc1	100*	1
SMILES	mHTT CaM bind	Pf apPOL block
CN(Cc1ccccc1)Cc1ccc(O)cc1	-4	-1
Cc1cccc(N2CCN(C(=O)C(C)(C)C)C(C)C2=O)c1 (stereo unspecified)	-6	-6
O=C(Cc1ccc(Cl)cc1)N1CCC2(CC1)NC(=O)N(Cc1ccccc1)C2=O	17	-9
O=C(NCCN1CCC(Cc2ccccc2)CC1)c1ccc2c(c1)NC(=O)C1CCCCN21 (stereo unspecified)	97*	2
O=c1ccc(-c2ccccc2)nn1CCc1nc(-c2cccc(F)c2)no1	81*	-9
CCCNC(=O)c1cc2c(n1C)CCN(Cc1cccc(C)c1)C2	23	10
CC(=O)Nc1ccc(-c2nc3ccc(NC(C)=O)cc3[nH]2)cc1	1	81*
O=C(NC(Nc1cccc2cccnc12)C(Cl)(Cl)Cl)c1ccc(Br)cc1 (stereo unspecified)	3	-10
CCCCC(=O)NC(c1cccs1)c1cc([N+](=O)[O-])c2cccnc2c1O (stereo unspecified)	96*	9
Cc1cc(C)n(-c2cc(N3CCCC(C(=O)Nc4nccs4)C3)ncn2)n1 (stereo unspecified)	-2	-11
CC1CN(Cc2cc([N+](=O)[O-])c3cccnc3c2O)CC(C)O1 (stereo unspecified)	100*	-4
Cc1cccc(N=Cc2cc3c(cc2[N+](=O)[O-])OCO3)c1	86*	2
CC(C)(C)c1csc(NC(=O)COc2ccccc2)n1	-26	-7
Cc1ccc2oc(C(F)(F)F)cc(=O)c2c1[N+](=O)[O-]	1	-1
COc1ccc(-c2cc(N3CCC(C(=O)NCC(F)(F)F)CC3)ncn2)cc1	-6	-10
Cc1oc2ccc(OCc3cccc(F)c3)cc2c1C(=O)O	10	56*
O=C(CN1CCOCC1)N1N=C(c2ccccc2Cl)CC1c1ccccc1Cl (stereo unspecified)	100*	-3
COCCCNC(=O)c1ccc2nc(-c3cccs3)c(-c3cccs3)nc2c1	-3	1
COc1ccc(C2C(C(=O)c3ccco3)=C(O)C(=O)N2c2nnc(C)s2)cc1OC (stereo unspecified)	1	-4
CCNCCC1=CCCCC1	-5	7
N#Cc1c(C(F)(F)F)cc(-c2cccs2)[nH]c1=O	-12	1
O=c1c(=O)n(-c2cccc3ccccc23)ccn1Cc1ccc(F)cc1Cl	-18	-2
c1cc2c(cc1C13CC4CC(CC(C4)C1)C3)c1c3n2CCNC3CCC1 (stereo unspecified)	100*	nt
Fc1ccc(NCc2ccc3c(c2)OCCO3)cc1F	-14	2
COc1ccc(-c2nnc(N3CCC(C(=O)NCCC(C)C)CC3)o2)cc1	8	-4
SMILES	mHTT CaM bind	Pf apPOL block
CC(C)(C)n1nc2c(c1NC(=O)COc1ccc(Cl)cc1Cl)CSC2	13	-3
CC(Nc1c2ccccc2nc2ccccc12)C(=O)NC(CC(N)=O)C(=O)O (stereo unspecified)	1	2
c1ccc(CNc2nc(-c3ccncc3)nc3c2CCC3)nc1	6	-14
Oc1ccc(-c2csc(-c3c[nH]c4ccccc34)n2)cc1O	99*	8
O=C(c1ccccc1)N1CCCC2(CC(c3ccc(Cl)cc3)=CO2)C1 (stereo unspecified)	100*	0
CC(C)(C)C(=O)N1CCCC1c1nc2cc(-c3ccccc3)ccc2o1 (stereo unspecified)	15	1
Cc1ccc(Cn2c(=O)cc(C(=O)NCc3ccccc3Cl)c3ccccc32)cc1	78*	12
COc1ccc(C)cc1NC(=O)CCC1CCCN(c2cc(NC3CC3)ncn2)C1 (stereo unspecified)	10	-8
COc1ccc(NC2=CC(=NS(=O)(=O)c3cc(C)ccc3C)c3ccccc3C2=O)cc1	47	7
CC1=NN(c2cccc(Cl)c2)C(=O)/C1=C/c1ccc(Cl)c([N+](=O)[O-])c1	76*	3
Oc1c(Br)cc(Br)cc1C=Nc1ccc(Cl)cn1	8	nt
Cc1ccc(-c2ccc(CN3C(C)C(=O)N(Cc4cn(CC5CCCCC5)nn4)CCS3(=O)=O)cc2)cc1 (stereo unspecified)	30	-7
COc1ccc(S(=O)(=O)N2CCc3nc(NC(=O)c4cccc(C)c4)sc3C2)cc1	4	-2
CC(C)C(NC(=O)/C(=C/c1ccc2c(c1)OCO2)NC(=O)c1ccccc1)C(=O)O (stereo unspecified)	14	-2
Cc1nc(-c2cccc(NC(=O)c3cccc([N+](=O)[O-])c3)c2)cs1	7	-4
Cc1cccc(NC(c2cccc(O)c2)c2ccc3ccc(C)nc3c2O)n1 (stereo unspecified)	89*	-12
Cc1[nH]c2ccccc2c1SCCNC(=O)c1ccccc1F	99*	-1
O=C(Nc1nc2ccccc2n1CCN1CCCCC1)c1ccccc1	34	-3

Source: PubChem BioAssay (University of Kansas High Throughput Screening Laboratory)
